From PubChem BioAssay (NCI)
About 83,000 compounds went through this panel and 20% of them were active in at least one assay; those are over-represented in the sample as a whole.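 Plates (96-well) were seeded with cells, treated with compound at one concentration, and incubated for 48 hours before percent growth was determined.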 Activity calls are given as the source filed them. How the source made its calls: active means growth percent below 10; inactive means the rest.

tested on: M14 melanoma; test: NCI-60 one-dose screen, 48 h (100 = growth as untreated, 0 = no growth, -100 = all killed); settings: 10 µM unless noted

Compound	growth
CC(=O)N1N=C(c2ccc(Cl)cc2)CC1c1c(C)nn(-c2ccccc2)c1N(C)Cc1ccccc1 (stereo not drawn)	79.9% (inactive)
CC1(C)CC2(C)CC(=O)C1C(C(=O)O)C2C(=O)O (stereo not drawn)	119% (inactive)
COc1ccc(-c2cnc(SCC(=O)Nc3ccc(-c4nc5ccccc5s4)cc3)n2-c2ccc(OC)cc2)cc1	112% (inactive)
Nc1c(C(=O)Nc2cccc(Cl)c2)sc2nc3c(cc12)C(O)CCC3 (stereo not drawn)	17.1% (inactive)
COc1cccc(-c2nc(-c3ccc(N)cc3)co2)c1	91.1% (inactive)
O=C(Nc1ccccc1S)c1ccccc1	101% (inactive)
COc1ccc2c(c1)c(CC(=O)[Se]C)c(C)n2C(=O)c1ccc(Cl)cc1	-13.9% (active)
Nc1nc(SCc2cccnc2)c2ncn(C3OC(CO)C(O)C3O)c2n1 (stereo not drawn)	97.8% (inactive)
O=C1c2cc3c(cc2-c2c1c1ccc(Cl)cc1c(=O)n2CCCNCCO)OCO3	-83.3% (active)
N#Cc1c(NC(=O)c2ccco2)[n+]([O-])c2cc(Cl)c(Cl)cc2[n+]1[O-]	142% (inactive)
Cc1[nH]ccc2cc3nc4ccccc4c3cc12	38% (inactive)
C=C1CC[C@@H]2[C@](C)(COC(C)=O)[C@H](OC(C)=O)CC[C@@]2(C)[C@@H]1CC(NCc1ccccc1)C1=CCOC1=O (stereo partly drawn)	42.1% (inactive)
O=C(CSc1nnc(-c2cc(-c3ccccc3)nc3ccccc23)o1)c1ccc(Br)cc1	101% (inactive)
Cc1cc(C)cc(S(=O)(=O)n2ccc(-c3ccc4c(c3)CCC(C)(C)O4)n2)c1	82.7% (inactive)
CCc1nn2c(-c3ccc(Cl)cc3C)c(-c3cc(OC)c(OC)c(OC)c3)nc2s1	76.7% (inactive)
O=C(Nc1cccc(-n2cc(-c3ccncc3)c(-c3cc(O)cc(Cl)c3)n2)c1)Nc1ccc(Cl)c(Cl)c1	-69.2% (active)
COc1ccccc1-n1c(-c2ccc(O)cc2C)cn2c3c(=O)[nH]c(=O)n(C)c3nc12	88.7% (inactive)
CCCCCN1C(=O)CCC1=O	107% (inactive)

Compound	growth
O=C1NCCc2c1noc2-c1ccccc1	101% (inactive)
COc1cc(/C=C/C(=O)c2c(C)n([O-])c3ccccc3[n+]2=O)cc(OC)c1OC	60.2% (inactive)
O=C(c1ccccc1)C(CN1CCCCC1)c1ccccc1 (stereo not drawn)	-74.3% (active)
c1ccc2c(-c3nc4ccccc4[nH]3)cccc2c1	3.75% (active)
COc1cc(/C=C/c2cc(/C=C/c3ccc(O)c(OC)c3)n(C(=O)Cc3ccccc3)n2)ccc1O	0.243% (active)
O=C1NC(=O)/C(=C/c2ccc(Cl)cc2Cl)N1	121% (inactive)
Nc1nc2c(c(=O)[nH]1)C1(C(=O)Nc3ccccc31)c1c(nc(N)[nH]c1=O)N2	99.3% (inactive)
COc1ccc(NS(=O)(=O)N2CCCCC2)cc1	102% (inactive)
COc1ccc(-c2cc(-c3cccnc3)nc3sc(C(=O)Nc4ccccc4)c(N)c23)cc1OC	66.3% (inactive)
C/C(=C\CCc1ccoc1)CC/C=C(\C)CCCNc1ccc(F)cc1	103% (inactive)
Cc1cc2c(cc1C)[n+](Cc1ccc3ccccc3c1)cn2Cc1ccc2ccccc2c1	-78.8% (active)
CCN(CC)CCCCCCCNc1c2ccc(Cl)cc2nc2ccc(OC)cc12	-48.8% (active)
Cc1cc(C(=O)Nc2ccc3cc(CN4CCOCC4)ccc3n2)c(C)n1-c1ccccc1	13.5% (inactive)
COc1cc(Cl)cc(-c2nn(-c3cccc(NC(=O)c4cc(C(F)(F)F)cc(C(F)(F)F)c4)c3)cc2-c2ccncc2)c1	67.3% (inactive)
O=C(NCCNC(=O)Oc1cccc2ccccc12)Oc1cccc2ccccc12	107% (inactive)
COC(=O)[C@H](Cc1cn(C)cn1)NC(=O)[C@H](C)NC(=O)Nc1cc(C(F)(F)F)cc(C(F)(F)F)c1	-85.2% [100 µM] (active)
O=C1CNc2cc(Cl)ccc2N1	114% (inactive)

tested on: HCT-15 colon; test: as above; settings: 10 µM unless noted

Compound	growth
CC1(C)CC2(C)CC(=O)C1C(C(=O)O)C2C(=O)O (stereo not drawn)	110% (inactive)
COc1ccc2c(c1)[n+](=O)c(C(=O)/C=C/c1cc(OC)c(OC)c(OC)c1)c(C)n2[O-]	49.2% (inactive)
Nc1c(C(=O)Nc2cccc(Cl)c2)sc2nc3c(cc12)C(O)CCC3 (stereo not drawn)	18.8% (inactive)
O=C(Nc1ccccc1S)c1ccccc1	108% (inactive)
O=C1c2cc3c(cc2-c2c1c1ccc(Cl)cc1c(=O)n2CCCNCCO)OCO3	-78.3% (active)
Cc1[nH]ccc2cc3nc4ccccc4c3cc12	20.3% (inactive)
C=C1CC[C@@H]2[C@](C)(COC(C)=O)[C@H](OC(C)=O)CC[C@@]2(C)[C@@H]1CC(NCc1ccccc1)C1=CCOC1=O (stereo partly drawn)	41% (inactive)
COC(=O)c1cc2oc(/C=N\NC(=O)c3cc4oc(C)c(C)c4[nH]3)cc2[nH]1	108% (inactive)
O=C(CSc1nnc(-c2cc(-c3ccccc3)nc3ccccc23)o1)c1ccc(Br)cc1	109% (inactive)
O=c1oc2c(cc1-c1ccc([N+](=O)[O-])cc1)C(O)Oc1ccccc1-2 (stereo not drawn)	92.2% (inactive)
CC(C)Sc1nc(Cl)c(C#N)c(-c2ccc(F)cc2)n1	87.4% (inactive)
Cc1cc(C)cc(S(=O)(=O)n2ccc(-c3ccc4c(c3)CCC(C)(C)O4)n2)c1	82.3% (inactive)
O=C(Nc1cccc(-n2cc(-c3ccncc3)c(-c3cc(O)cc(Cl)c3)n2)c1)Nc1ccc(Cl)c(Cl)c1	-25.3% (active)
COc1ccccc1-n1c(-c2ccc(O)cc2C)cn2c3c(=O)[nH]c(=O)n(C)c3nc12	98.4% (inactive)
CCOC(=O)c1cc2oc(/C=C/c3cc(=O)c4cc(Cl)ccc4o3)cc2[nH]1	105% (inactive)
c1ccc2c(-c3nc4ccccc4[nH]3)cccc2c1	27.1% (inactive)
COc1cc(/C=C/c2cc(/C=C/c3ccc(O)c(OC)c3)n(C(=O)Cc3ccccc3)n2)ccc1O	6.11% (active)
Nc1nc2c(c(=O)[nH]1)C1(C(=O)Nc3ccccc31)c1c(nc(N)[nH]c1=O)N2	105% (inactive)
COc1ccc(-c2cc(-c3cccnc3)nc3sc(C(=O)Nc4ccccc4)c(N)c23)cc1OC	63.5% (inactive)
CCN(CC)CCCCCCCNc1c2ccc(Cl)cc2nc2ccc(OC)cc12	-5.62% (active)
Cc1cc(C(=O)Nc2ccc3cc(CN4CCOCC4)ccc3n2)c(C)n1-c1ccccc1	40.4% (inactive)
COc1cc(Cl)cc(-c2nn(-c3cccc(NC(=O)c4cc(C(F)(F)F)cc(C(F)(F)F)c4)c3)cc2-c2ccncc2)c1	58.6% (inactive)
O=C1CNc2cc(Cl)ccc2N1	109% (inactive)
